These results are taken from PubChem BioAssay (NCI).

Test systems include DU-145 prostate; K-562 leukemia; MALME-3M melanoma; MDA-MB-231 breast; SF-268 CNS; SF-295 CNS; SF-539 CNS; M14 melanoma; HCT-15 colon; HT29 colon; SNB-75 CNS; SNB-19 CNS; U251 CNS; PC-3 prostate; SK-MEL-5 melanoma; UACC-62 melanoma; LOX IMVI melanoma; SK-MEL-28 melanoma.
What all share (assay): NCI-60 one-dose screen, 48 h (100 = growth as untreated, 0 = no growth, -100 = all killed)
What all share (settings): 10 µM unless noted

The structures appear in SMILES notation. Compounds without any hit were thinned out: in the full panel of roughly 83,000, 20% have a hit.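 Interpretation: 100, growth as untreated; towards 0, rising growth inhibition; 0, no net growth; 0 to -100, cell death. Compounds scoring below 10 were considered active.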 Unmarked numbers belong to inactive results. Calls of active or inactive are those of the source.

As to `COc1ccc2c(CCCCC(c3ccccc3)c3ccccc3)c3[n+](cc2c1OC)CCc1cc2c(cc1-3)OCO2`, the growth in the test with DU-145 prostate is -80% (active); in the test with K-562 leukemia, -7.74% (active); in the test with MALME-3M melanoma, -80.9% (active); in the test with MDA-MB-231 breast it was -75.1% (active); with SF-268 CNS, -60.7% (active); with SF-295 CNS it was -84.2% (active). Further, the growth with SF-539 CNS is -64.5% (active); in the test on M14 melanoma, -76.1% (active); in the test on HCT-15 colon, -47% (active); in the test with HT29 colon it was -73.7% (active); in the test with SNB-75 CNS, -74% (active); with SNB-19 CNS it was -65.2% (active). Moreover, the growth in the test with U251 CNS was -93.2% (active); in the test with PC-3 prostate it was -75% (active); with SK-MEL-5 melanoma, -99.5% (active); in the test on UACC-62 melanoma, -63.6% (active); in the test on LOX IMVI melanoma, -100% (active); in the test with SK-MEL-28 melanoma, -82.1% (active).
As to `CCOC(=O)C1=C(C)N=C2Sc3cccc(OC)c3N2[C@H]1c1ccccn1`, the growth with DU-145 prostate is 105%; with K-562 leukemia it was 101%; with MALME-3M melanoma it was 91.2%; with MDA-MB-231 breast it was 90.6%; with SF-268 CNS, 94.2%; in the test on SF-295 CNS, 101%. In addition, the growth with SF-539 CNS is 103%; in the test on M14 melanoma it was 103%; with HCT-15 colon, 104%; in the test with HT29 colon, 97.3%; in the test on SNB-75 CNS, 93.7%; with SNB-19 CNS, 96.8%. Besides, the growth with U251 CNS is 96.4%; in the test on PC-3 prostate, 88.3%; with SK-MEL-5 melanoma, 101%; with UACC-62 melanoma it was 87.1%; in the test with LOX IMVI melanoma, 96.7%; in the test with SK-MEL-28 melanoma, 119%.
In the case of `O=C1CC(c2ccc(Cl)cc2)c2ncn(-c3cccc(Cl)c3)c2N1` (stereo not given), the growth in the test with DU-145 prostate is 62.9%; in the test on K-562 leukemia it was 23.8%; in the test with MALME-3M melanoma, 53.2%; with MDA-MB-231 breast, 48.3%; in the test on SF-268 CNS, 58.2%; in the test with SF-295 CNS, 47.6%. In addition, the growth was 33% in the test with SF-539 CNS; 21.6% with M14 melanoma; 27.7% in the test on HCT-15 colon; 28.8% with HT29 colon; 36.2% in the test on SNB-75 CNS; 50% with SNB-19 CNS. Further, the growth is 36.3% in the test with U251 CNS; 67.7% in the test on PC-3 prostate; 34.1% in the test with SK-MEL-5 melanoma; 33.9% in the test with UACC-62 melanoma; 47.5% with LOX IMVI melanoma; 54.8% in the test with SK-MEL-28 melanoma.
In the case of `CCN(CCN(C)C)C(=O)CNCc1cc(C(N)=O)ccn1`, the growth is 112% in the test on DU-145 prostate; 95.2% with K-562 leukemia; 114% with MALME-3M melanoma; 97.6% with MDA-MB-231 breast; 108% with SF-268 CNS; 104% with SF-295 CNS. The growth in the test on SF-539 CNS is 105%; with M14 melanoma, 103%; in the test with HCT-15 colon, 102%; in the test with HT29 colon, 80%; in the test with SNB-75 CNS, 98.6%; in the test on SNB-19 CNS, 104%. For the same molecule, the growth in the test with U251 CNS was 87.5%; in the test on PC-3 prostate it was 79.5%; with SK-MEL-5 melanoma, 95.4%; in the test with UACC-62 melanoma, 105%; in the test with LOX IMVI melanoma it was 99.5%.
On to `ClCc1ccc(-c2ccc(Cn3cnc4c(Cl)nc(Cl)nc43)cc2)cc1`, for which the growth with DU-145 prostate is -93.4% (active); with K-562 leukemia it was 9.48% (active); with MALME-3M melanoma, -20% (active); in the test on MDA-MB-231 breast it was -37.7% (active); in the test on SF-268 CNS, -13.5% (active); with SF-295 CNS, -74.2% (active). The growth is -86.9% (active) in the test on SF-539 CNS; 48.3% in the test with M14 melanoma; -44.3% (active) with HCT-15 colon; 0.0492% (active) in the test with HT29 colon; -26.9% (active) in the test with SNB-75 CNS; 0.603% (active) in the test with SNB-19 CNS. The growth is -79.2% (active) in the test on U251 CNS; -95.6% (active) in the test on PC-3 prostate; -67.7% (active) in the test with SK-MEL-5 melanoma; -13.6% (active) in the test with UACC-62 melanoma; -70.8% (active) with LOX IMVI melanoma; -29.4% (active) in the test on SK-MEL-28 melanoma.
For the molecule `Cc1ccsc1C(NC(=O)c1ccccc1)c1cc(Cl)c2cccnc2c1O` (stereo not given), the growth in the test with DU-145 prostate was 41.2%; with K-562 leukemia it was 10.4%; in the test with MALME-3M melanoma, 47.4%; in the test with MDA-MB-231 breast, 37.8%; in the test on SF-268 CNS, 31.6%; with SF-295 CNS, 1.35% (active). The growth is 18.7% in the test on SF-539 CNS; 12.3% in the test on M14 melanoma; 13.4% with HCT-15 colon; 29.2% in the test on HT29 colon; 30% in the test with SNB-75 CNS; 15.3% in the test on SNB-19 CNS. In addition, the growth is 6.52% (active) with U251 CNS; 18.3% in the test on PC-3 prostate; 4.33% (active) in the test on SK-MEL-5 melanoma; -22.3% (active) in the test on UACC-62 melanoma; 8.58% (active) with LOX IMVI melanoma; 45.4% with SK-MEL-28 melanoma.
With `ClCc1ccc(-c2ccc(Cn3cnc4nc(Cl)nc(Cl)c43)cc2)cc1`, the growth with DU-145 prostate was -50% (active); in the test with K-562 leukemia, -14.4% (active); in the test with MALME-3M melanoma it was -32.8% (active); in the test with MDA-MB-231 breast, -21.4% (active); in the test on SF-268 CNS, 1.27% (active); in the test with SF-295 CNS, -62.5% (active). Further, the growth in the test on SF-539 CNS is -45% (active); in the test on M14 melanoma it was 13.1%; in the test on HCT-15 colon, -5.13% (active); in the test on HT29 colon it was -8.13% (active); with SNB-75 CNS, -2.49% (active); in the test with SNB-19 CNS, 6.84% (active). Further, the growth was -69.9% (active) in the test with U251 CNS; -9.15% (active) with PC-3 prostate; -85.1% (active) in the test on SK-MEL-5 melanoma; -20.5% (active) with UACC-62 melanoma; -82.6% (active) in the test on LOX IMVI melanoma.
As for `CC(N)C(Cc1ccccc1)c1ccc(Cl)cc1` (stereo not given), the growth was 110% in the test with DU-145 prostate; 87% with K-562 leukemia; 103% in the test on MALME-3M melanoma; 61.1% with MDA-MB-231 breast; 92.2% in the test with SF-268 CNS; 83.5% with SF-295 CNS. Besides, the growth in the test on SF-539 CNS was 90.1%; with M14 melanoma it was 82.6%; in the test on HCT-15 colon, 101%; in the test on HT29 colon, 76.8%; in the test with SNB-75 CNS it was 70.4%; with SNB-19 CNS, 92%. The growth in the test on U251 CNS is 86.4%; in the test with PC-3 prostate, 68%; in the test with SK-MEL-5 melanoma, 93.3%; in the test on UACC-62 melanoma, 93.2%; with LOX IMVI melanoma it was 90.1%; in the test with SK-MEL-28 melanoma, 96.7%.
For the molecule `CC[n+]1c(/C=C/C=C2\N(C)c3ccccc3C2(C)C)sc2ccccc21`, the growth in the test on DU-145 prostate is 20.3%; in the test on K-562 leukemia, 2.44% (active); with MALME-3M melanoma, 13.6%; in the test on MDA-MB-231 breast, 8.67% (active); in the test on SF-268 CNS it was 25.6%; in the test on SF-295 CNS, -6.72% (active). In addition, the growth was 19.9% with SF-539 CNS; 12.6% in the test on M14 melanoma; 6.66% (active) in the test on HCT-15 colon; 6.94% (active) in the test on HT29 colon; 28.8% in the test with SNB-75 CNS; 31.9% in the test on SNB-19 CNS. Besides, the growth is 10.8% in the test on U251 CNS; 17.4% in the test on PC-3 prostate; -89.7% (active) in the test on SK-MEL-5 melanoma; 12.4% with UACC-62 melanoma; 2.76% (active) with LOX IMVI melanoma; 37.1% with SK-MEL-28 melanoma.
